# Screens: PubChem BioAssay, National Center for Advancing Translational Sciences (NCATS)
# D3 antag – qHTS of D3 Dopamine Receptor Antagonist: qHTS | AID 652054, 2013 | max response, negative = inhibition, % | D3R cells, DiscoveRx beta-arrestin luminescence, antagonist mode; stronger effect = lower value | 360,000 compounds, 2.5% hits; in the data active = max response below about -50%; inconclusive = no clear call, values can overlap the other calls
# Target sequence (P35462 whole entry, looked up): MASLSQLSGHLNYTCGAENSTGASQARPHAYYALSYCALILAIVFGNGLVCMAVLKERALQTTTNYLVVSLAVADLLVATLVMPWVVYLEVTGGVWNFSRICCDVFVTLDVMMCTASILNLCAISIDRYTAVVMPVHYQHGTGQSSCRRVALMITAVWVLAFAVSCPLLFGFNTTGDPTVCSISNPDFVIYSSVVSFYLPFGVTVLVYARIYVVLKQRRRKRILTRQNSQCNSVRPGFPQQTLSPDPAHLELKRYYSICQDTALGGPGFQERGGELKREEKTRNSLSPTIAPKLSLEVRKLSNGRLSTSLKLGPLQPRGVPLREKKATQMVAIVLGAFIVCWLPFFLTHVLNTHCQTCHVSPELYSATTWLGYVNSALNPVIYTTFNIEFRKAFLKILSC
#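 Cells expressing the human receptor were seeded at 1500 cells/well, incubated overnight at 37 degrees C in 5% CO2, then exposed to library compounds with dopamine controls for 90 minutes at 37 degrees C before luminescent detection.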
# Rango dissoc inh – qHTS Assay for Inhibitors of RanGTP induced Rango (Ran-regulated importin-beta cargo) - Importin beta complex dissociation; Snurportin-1 (Homo sapiens) + GTP-binding nuclear protein Ran (Homo sapiens) + Importin …; Potency, µM (titrated, usually from 46.1 µM); AID 540253, 2011; 340,000 compounds, 0.071% hits; Biochemical FRET Rango-importin beta, RanGTP-induced dissociation; note: nearly all actives have a fitted effect of over 45% in size
#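 Rango FRET biosensor (snurportin-1 IBB flanked by N-terminal EYFP and C-terminal CFP10) at 0.1 uM, with 0.25 uM importin beta in PBS, 1mM DTT, 0.02% Tween-20, 0.1% BSA. 0.6 uM Ran, 2mM GTP and 0.2 uM RCC1 were then added for 45 min at room temperature. Inhibition read as loss of FRET rise.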
# TSG101-PTAP inh – qHTS Assay for Iinhibitors of HIV-1 Budding by Blocking the Interaction of PTAP/TSG101; Tumor susceptibility gene 101 protein (Homo sapiens), Q99816; Fluorescence polarization, FITC-PTAP peptide / Tsg101 binding; Potency, µM (highest dose often 115 µM), most hits filed as inhibitors; 340,000 tested, under 10 active; AID 493005, 2010; active = well fitted inhibition curve with a large enough effect in the main read-out, with a control signal flat, not every such curve was filed as active; inconclusive = small, poorly fitted or top-dose-only effect, or effect the other way, or a change in a side signal; inactive = no such curve, though single readings can be large or run the other way
#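 Fluorescence anisotropy tracks displacement of a FITC-tagged PTAP peptide (50 nM) from the Tsg101 binding domain (10 uM), following a 20 min room-temperature incubation at pH 7.5.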
# Rango-impB inh – qHTS Assay for Inhibitors of Rango (Ran-regulated importin-beta cargo) - Importin beta complex formation; Importin subunit beta-1 (Homo sapiens), Q14974; Rango CFP/YFP FRET sensor + importin beta, 45 min; Potency, µM (top dose mostly 92.2 µM); 340,000 compounds, 0.031% hits; note: nearly all actives have a fitted effect of over 15% in size
#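 FRET biosensor (snurportin 1 IBB flanked by EYFP and cerulean), 50 nM, with compound 5 min, then 0.125 microM importin beta in PBS, 1 mM DTT, 0.02% Tween-20, 0.1% BSA. CFP/YFP ratio read after 45 min at room temperature; pre-read flags interference.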
# MmCpn inh – Inhibitors of TCP-1 ring complex (TRiC) of Methanococcus maripaludis (MmCpn): qHTS | AID 504842, 2011 | purified Mm-Cpn ATPase, ADP Transcreener TR-FRET | 330,000 compounds, 0.031% hits | Potency, µM (series often up to 76.9 µM), hits mostly inhibitors | Chaperonin Mm-Cpn (Methanococcus maripaludis); active = well fitted inhibition curve with a large enough effect; inconclusive = small, poorly fitted or top-dose-only effect; note: nearly all actives have a fitted effect of over 80% in size
#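 Purified archaeal Mm-CPN (25nM final) preincubated 10 min at 37degC with compound, then 10uM ATP for 30 min at 37degC; ADP measured by HTRF Transcreener TR-FRET; buffer 30 mM TRIS pH 7.4, 100mM KCl, 5mM MgCl2, 1mM DTT.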
# D3 ag – qHTS of D3 Dopamine Receptor Agonist: qHTS. D(3) dopamine receptor (Homo sapiens), P35462. D3R DiscoveRx beta-arrestin cells, luminescence, 90 min. max activation, %. 410,000 compounds, 0.58% hits. AID 652048, 2013; in the data active = max activation above about 30%
#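 Agonist-mode cell screen: cells plated at 1500/well and incubated overnight at 37 °C, then exposed to library compounds for 90 min at 37 °C. Detection reagent was added for 30–60 min at room temperature, and luminescence was read.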
# Numbers stand for hits; i = inactive; ? = inconclusive; nt = not tested or not shown; ! = not confirmed by another sample. A selection: hits, their analogues and other compounds. The true share with any hit is near 2.9%. Unless noted, calls come from the whole dose curve.
SMILES,D3 antag,Rango dissoc inh,TSG101-PTAP inh,Rango-impB inh,MmCpn inh,D3 ag
CSc1ccc(CCNC(=O)c2c(C)oc3ncn(C)c(=O)c23)cc1,nt,nt,nt,nt,nt,i
CCCOC(=O)c1c(NC(=O)C2c3ccccc3Oc3ccccc32)sc2c1CCCC2,nt,nt,nt,nt,nt,i
COc1ccc(NC(=O)C2CCC(CNc3c(N4CCC(C)CC4)c(=O)c3=O)CC2)cc1OC (stereo unspecified),-104.7!,i,i,i,i,i
O=C(/C=C/c1ccc(NC(=O)c2ccccc2-c2ccccc2C(=O)O)cc1)c1ccccc1,i,?,i,?,i,i
Cc1cc(C(=O)N2CCCC(C(=O)c3cc(F)ccc3F)C2)c(C)o1 (stereo unspecified),-56.4,i,i,i,i,i
CC(=O)Nc1ccc(OCC(O)CN2CCN(c3cccc(Cl)c3)CC2)cc1 (stereo unspecified),i,i,i,i,i,34.5
Cc1ccc(Cn2c(CCNc3nc(-c4ccc(C)cc4)cs3)nc3cc(C(=O)NCCCO)ccc32)cc1,i,i,i,i,nt,31.5
COc1ccc(N(Cc2cccs2)C(=O)c2ccc(OC)c(Cl)c2)cc1,nt,nt,nt,nt,nt,i
COc1ccccc1CNC(=O)CSc1ncc(C(=O)Nc2ccccc2)c(=O)n1C,-69,i,i,i,i,i
Cc1nnc(N=c2ssnc2Cl)o1,-82.5,i,i,i,i,i
C/C(=C\C(=O)c1ccc(Br)cc1)NNC(=O)c1ccccc1,i,i,i,i,nt,i
Cc1ccc(P(=O)(c2ccc(C)cc2)[C@@H](NC(c2ccccc2)c2ccccc2)c2ccccc2)cc1,-109,nt,nt,nt,nt,i
CC(=O)NC(c1ccco1)c1ccc2cccnc2c1O (stereo unspecified),-62,i,i,i,i,i
COc1ccc(NC(=O)CN2CCN(Cc3ccc4c(c3)OCO4)CC2)cc1OC,-73.1,i,i,i,i,i
Cc1cc(C)c2nc(NNC(=O)c3cc(-c4cccs4)nc4ccccc34)sc2c1,i,i,i,i,i,i
COC1=C(C(=O)O)N2C(=O)[C@@H](NC(=O)[C@H](N)C3=CCC=CC3)[C@H]2SC1,nt,nt,nt,nt,nt,i
Cc1ccc2c(=O)c(C(=O)c3ccc(F)cc3)cn(CC(=O)NCCc3ccccc3)c2n1,nt,nt,nt,nt,nt,i
CCOC(=O)C1CCN(Cc2cccc(OCc3ccccc3)c2)CC1,-66.5,i,i,i,i,i
Cc1cc(-c2ccc(C)c(S(=O)(=O)N(C)c3ccc(C)c(C)c3)c2)on1,nt,nt,nt,nt,nt,i
COc1ccccc1CNCC(=O)NCc1ccc(C)cc1,-86.7,i,i,i,i,i
Cc1nn(C)c(C)c1/C=C1/SC(=S)NC1=O,i,i,i,i,i,i
CCCCCCCCCCCCCCCCCCNC(=O)OC1CCN(C(=O)OC[C@H](COC(=O)N(Cc2cccc[n+]2CC)C(=O)c2ccccc2OC)OC)CC1,nt,nt,nt,nt,nt,i
NS(=O)(=O)c1ccc(N2N=C(c3ccccc3)CC2c2cccc(Br)c2)cc1 (stereo unspecified),i,i,i,?,i,47
CC(C)c1ccc(NC(=O)c2cc(S(=O)(=O)N(C)C3CCCCC3)ccc2F)cc1,nt,nt,nt,nt,nt,i
CN(C)S(=O)(=O)c1ccc(NC(=S)NC(=O)c2cccs2)cc1,i,i,i,i,i,i
SMILES,D3 antag,Rango dissoc inh,TSG101-PTAP inh,Rango-impB inh,MmCpn inh,D3 ag
CN(C)CCCC1(c2ccc(F)cc2)OCc2cc(C#N)ccc21 (stereo unspecified),-58.7,i,i,i,i,i
CCOc1ccc([C@@H]2CC=C(C(=O)O)[C@H](c3ccc(Cl)cc3)N2S(=O)(=O)c2ccc(C)cc2)cc1,-73,i,i,i,i,i
CC(C)C[C@H](NC(=O)[C@@H](COC(C)(C)C)NC(=O)[C@H](Cc1ccc(O)cc1)NC(=O)[C@H](CO)NC(=O)[C@H](Cc1c[nH]c2ccccc12)NC(=O)[C@H](Cc1cnc[nH]1)NC(=O)[C@@H]1CCC(=O)N1)C(=O)N[C@@H](CCCN=C(N)N)C(=O)N1CCC[C@H]1C(=O)NNC(N)=O,nt,nt,nt,nt,nt,i
CCOc1ccc(CC(=O)NCCc2csc(-c3ccc(Cl)cc3)n2)cc1,nt,nt,nt,nt,nt,i
O=c1[nH]cnc2c1nc(NCc1ccccc1)n2C1O[C@@H](CO)[C@H](O)[C@@H]1O (stereo partly specified),i,i,i,i,i,i
CC12CCC(C(=O)N(CCCCN3CCN(Cc4ccccc4)CC3)C1=O)C2(C)C (stereo unspecified),-74,i,i,i,i,i
Cc1cc(C)c(OCCCNCc2ccccc2)c(Br)c1,i,i,i,i,i,i
CCOC(=O)CS(=O)(=O)c1nc(-c2ccc(F)cc2)cc(C(F)(F)F)n1,-64,i,i,i,i,i
Cc1ccccc1-c1noc(CSc2nc(-c3ccc(F)cc3)cc(=O)[nH]2)n1,nt,nt,nt,nt,nt,i
CN(C(=O)CSc1nncn1-c1ccccc1)C1CCS(=O)(=O)C1 (stereo unspecified),-54.3,i,i,?,i,i
CCC(=O)c1ccc(OCC(O)CN2CCOCC2)cc1 (stereo unspecified),i,i,i,i,i,i
Cc1ccc(CNC(=O)c2cccc(-n3cnc4cccnc43)c2)cc1,nt,nt,nt,nt,nt,i
Cc1ccccc1NC(=O)/C(C#N)=C/c1ccc(Cl)cc1Cl,nt,nt,nt,nt,nt,i
CC1CCCC(C)N1S(=O)(=O)c1ccc(Cl)cc1 (stereo unspecified),i,i,i,i,i,i
CCOC(=O)C1=C(Cc2ccc(C)cc2)C(=O)c2ccccc2C1=O,nt,nt,nt,nt,i,nt
CN1CCN(C(=O)C23CCC(C)(c4nc5ccccc5nc42)C3(C)C)CC1 (stereo unspecified),-51,i,i,i,i,i
Cc1ccccc1[C@H](NC1c2ccccc2C=Cc2ccccc21)P(=O)(c1ccccc1)c1ccccc1,-56,nt,nt,nt,nt,i
CCN(c1ccccc1)S(=O)(=O)c1ccc(C(=O)NCC(c2cccs2)N(C)C)cc1 (stereo unspecified),-51.9,i,i,i,i,i
N#Cc1c(NC(=O)c2ccc(Cn3cc(Br)cn3)o2)sc2c1CCCCC2,i,i,i,i,i,i
CCn1c(=NC(=O)c2ccc(N3C(=O)CCC3=O)cc2)sc2c(OC)ccc(OC)c21,-76,i,i,i,i,i
CC1CCCN(CC(O)COc2ccc(Cl)cc2)C1 (stereo unspecified),-58,i,i,i,?,i
CCCCCc1cc(=O)[nH]c(=S)[nH]1,i,i,i,i,i,i
